Some test systems named below: MARK4; MAST1; MELK; MERTK; MET; MKK7; MKNK1; MKNK2; MLK2; MLK3; MRCKA.
Settings in all cases: concentration: 1 μM, replicates: in singlicate; n = 1
The test system of a further test is T1, MEK1.
T1 construct: gene MAP2K1

The test system of a further test is T2, MEK2.
T2 construct: gene MAP2K2

A further test concerns T3, MEK3.
T3 construct: gene MAP2K3

The test system of another test is T4, MEK4.
T4 construct: gene MAP2K4

Another test concerns T5, MEK5.
T5 construct: gene MAP2K5

The subject of the next test is T6, MEK6.
T6 construct: gene MAP2K6

The next test concerns T7, MINK.
T7 construct: gene MINK1

The subject of another test is T8, MLCK.
T8 construct: gene MYLK3

The test system of the next test is T9, MLK1.
T9 construct: gene MAP3K9
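Note: KINOMEscan kinase panel screen.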

Regarding `COc1cc(Nc2nccc(N3CCC(NC(=O)C(C)c4ccc(Cl)cc4)C3)n2)cc(OC)c1OC` (stereo not shown) [GSK1379757], the “%Inh” value in the test with MARK4 was determined as 11%; in the test on MAST1 it was 0%; in the test on MEK1 it was 0%; in the test with MEK2, 0%; in the test on MEK3 it was 0%; in the test on MEK4, 5%. Moreover, the “%Inh” value came out at 59% with MEK5; 0% in the test with MEK6; 6% in the test with MELK; 0% in the test on MERTK; 0% in the test on MET; 0% in the test with MINK. The “%Inh” value is 15% with MKK7; 0% in the test on MKNK1; 16% with MKNK2; 0% in the test with MLCK; 22% with MLK1; 0% in the test on MLK2. The results for the “%Inh” value with MLK3 and in the test with MRCKA were 28% and 15%, respectively.
With `COc1cc(OC)cc(-c2cc3cnc(N)nc3nc2NC(=O)NC(C)(C)C)c1`, the “%Inh” value in the test on MARK4, in the test with MAST1, with MEK1, with MEK2, in the test on MEK3 and in the test on MEK4 was 0% each time. The “%Inh” value was found to be 0% with MEK5; 0% in the test on MEK6; 0% with MELK; 0% with MERTK; 0% in the test with MET; 9% in the test with MINK. The “%Inh” value in the test with MKK7, in the test on MKNK1, in the test on MKNK2, with MLCK, in the test with MLK1 and with MLK2 was 0% each time. Besides, the “%Inh” value with MLK3 and with MRCKA was 0% each time.
For the compound `CCCC(=O)Nc1n[nH]c2ncc(-c3cccc4ccccc34)cc12` [SB-642057], the “%Inh” value with MARK4 amounted to 0%; in the test with MAST1, 0%; with MEK1, 4%; with MEK2, 8%; in the test on MEK3 it was 0%; in the test on MEK4, 0%. Besides, the “%Inh” value came to 12% in the test with MEK5; 0% in the test on MEK6; 33% in the test on MELK; 0% in the test with MERTK; 0% with MET; 21% in the test on MINK. In addition, the “%Inh” value in the test with MKK7 is reported as 0%; with MKNK1 it was 10%; in the test on MKNK2 it was 7%; in the test with MLCK, 0%; in the test with MLK1, 0%; in the test with MLK2, 0%. The “%Inh” value with MLK3 is recorded as 0%; with MRCKA, 9%.
Regarding `CCn1c(-c2nonc2N)nc2ccccc21` [SB-693162/GW549034], the “%Inh” value in the test on MARK4 is recorded as 0%; in the test with MAST1, 5%; in the test with MEK1, 30%; in the test on MEK2, 25%; in the test on MEK3 it was 47%; with MEK4, 48%. For the same compound, the “%Inh” value is reported as 18% in the test with MEK5; 0% in the test on MEK6; 15% in the test on MELK; 0% with MERTK; 14% with MET; 36% with MINK. The “%Inh” value in the test with MKK7 amounted to 0%; with MKNK1, 0%; in the test with MKNK2 it was 59%; in the test with MLCK it was 2%; in the test on MLK1, 0%; in the test with MLK2 it was 10%. In addition, the “%Inh” value in the test on MLK3 and in the test with MRCKA was 0% each time.
Regarding `Fc1cccc(CSc2nnc(-c3ccc4c(c3)CCO4)o2)c1`, the “%Inh” value in the test on MARK4 was found to be 0%; in the test on MAST1, 0%; with MEK1, 3%; in the test with MEK2 it was 5%; in the test with MEK3, 6%; in the test on MEK4, 5%. Besides, the “%Inh” value is 14% in the test on MEK5; 0% with MEK6; 0% in the test with MELK; 2% in the test on MERTK; 10% with MET; 5% with MINK. Further, the “%Inh” value with MKK7 is on record as 6%; with MKNK1 it was 3%; with MKNK2 it was 4%; in the test on MLCK it was 7%; with MLK1, 0%; with MLK2, 0%. In addition, the “%Inh” value in the test on MLK3 and in the test on MRCKA was 0% each time.
Consider `COc1cc2nccc(Nc3cccc(Oc4ccccc4)c3)c2cc1OC.Cl` [GW284543], for which the “%Inh” value with MARK4 is on record as 1%; in the test on MAST1, 7%; in the test with MEK1, 87%; with MEK2, 88%; in the test on MEK3, 0%; in the test with MEK4, 0%. For the same compound, the “%Inh” value in the test with MEK5 is 99.9%; in the test on MEK6 it was 0%; in the test with MELK, 8%; in the test with MERTK, 0%; with MET, 0%; in the test on MINK, 0%. Also, the “%Inh” value is listed as 0% in the test with MKK7; 0% with MKNK1; 0% in the test with MKNK2; 4% in the test with MLCK; 0% in the test with MLK1; 0% with MLK2. Also, the “%Inh” value in the test on MLK3 was 11%; with MRCKA, 4%.
As to `COc1cc2nccc(Nc3ccc(OCc4ccc(NC(C)=O)cc4)cc3)c2cc1OC.Cl` [GW440135], the “%Inh” value was 8% in the test with MARK4; 0% in the test on MAST1; 19% with MEK1; 0% with MEK2; 14% in the test with MEK3; 2% in the test with MEK4. The “%Inh” value with MEK5 turned out to be 99.6%; in the test on MEK6 it was 0%; with MELK, 0%; in the test with MERTK, 40%; in the test on MET, 0%; in the test with MINK it was 70%. Further, the “%Inh” value in the test on MKK7 is on record as 27%; with MKNK1, 6%; in the test with MKNK2 it was 15%; in the test with MLCK it was 0%; in the test on MLK1, 0%; with MLK2, 2%. Moreover, the entries for the “%Inh” value with MLK3 and in the test on MRCKA were 14% and 9%, respectively.
For `O=C(NCCNc1ccnc(Nc2ccc(F)cc2)n1)Nc1ccc2c(c1)OCO2` [GSK1379882], the “%Inh” value was determined as 0% with MARK4; 4% in the test with MAST1; 9% in the test with MEK1; 19% in the test with MEK2; 4% in the test on MEK3; 10% in the test with MEK4. Also, the “%Inh” value with MEK5 was 9%; with MEK6, 8%; in the test on MELK, 8%; with MERTK, 0%; in the test with MET, 0%; in the test on MINK it was 4%. In addition, the “%Inh” value with MKK7 is listed as 0%; with MKNK1 it was 23%; in the test on MKNK2 it was 5%; with MLCK, 0%; in the test with MLK1 it was 0%; in the test on MLK2 it was 0%. The “%Inh” value in the test on MLK3 was found to be 0%; with MRCKA it was 9%.
`Cc1nnc(-c2ccc(C)c(-c3ccc(C(=O)O)cc3)c2)o1` [GW608005]: the “%Inh” value in the test on MARK4 stood at 21%; with MAST1, 0%; in the test on MEK1 it was 0%; in the test on MEK2, 0%; with MEK3 it was 0%; with MEK4, 14%. The “%Inh” value in the test with MEK5 turned out to be 0%; with MEK6, 0%; in the test with MELK, 0%; with MERTK, 25%; with MET it was 0%; in the test on MINK it was 0%. The “%Inh” value in the test on MKK7 was determined as 13%; in the test on MKNK1, 0%; in the test on MKNK2 it was 0%; with MLCK, 0%; in the test with MLK1 it was 0%; in the test on MLK2, 0%. The “%Inh” value with MLK3 and in the test on MRCKA was 0% in each case.
As for `CCc1nc(-c2cccc(C)c2)c(-c2ccncc2)s1`, the “%Inh” value is 0% with MARK4; 0% in the test on MAST1; 2% with MEK1; 48% with MEK2; 23% with MEK3; 0% with MEK4. Further, the “%Inh” value in the test with MEK5 is 34%; in the test on MEK6 it was 0%; in the test with MELK, 0%; in the test on MERTK, 0%; with MET, 4%; with MINK, 50%. In addition, the “%Inh” value was found to be 0% in the test on MKK7; 0% in the test with MKNK1; 16% in the test with MKNK2; 6% in the test with MLCK; 0% in the test with MLK1; 0% in the test on MLK2. For the same compound, the “%Inh” value in the test on MLK3 is 17%; in the test on MRCKA, 0%.
Turning to `Cc1cc(Nc2nc(-c3cccc(C)n3)nc3ccccc23)ccn1` [GW872411], the “%Inh” value with MARK4 turned out to be 27%; in the test with MAST1, 0%; in the test with MEK1, 2%; with MEK2, 9%; in the test on MEK3 it was 12%; in the test with MEK4, 0%. Further, the “%Inh” value worked out at 4% with MEK5; 0% with MEK6; 0% with MELK; 25% in the test on MERTK; 32% in the test with MET; 1% in the test with MINK. The “%Inh” value was 0% with MKK7; 1% with MKNK1; 0% in the test with MKNK2; 0% in the test on MLCK; 0% in the test with MLK1; 28% in the test on MLK2. In addition, the “%Inh” value in the test with MLK3 and in the test with MRCKA was 0% each time.

The values are drawn from publication PMC5540273 (PLoS ONE, 2017).
